Sampled rows, rich in hits. Any-hit rate of the full collection: about 3%.
SENP8 block-1 – SENP8 protease inhibitors, primary screen, biochemical, luminescence. Sentrin-specific protease 8 (Homo sapiens), Q96LD8. purified SENP8, Z-RLRGG-aminoluciferin cleavage. inhibition, % at 10 µM. 330,000 tested, 1.2% active. AID 2540, 2010; in the data active = inhibition above about 50%
Target sequence (Q96LD8 whole entry, looked up): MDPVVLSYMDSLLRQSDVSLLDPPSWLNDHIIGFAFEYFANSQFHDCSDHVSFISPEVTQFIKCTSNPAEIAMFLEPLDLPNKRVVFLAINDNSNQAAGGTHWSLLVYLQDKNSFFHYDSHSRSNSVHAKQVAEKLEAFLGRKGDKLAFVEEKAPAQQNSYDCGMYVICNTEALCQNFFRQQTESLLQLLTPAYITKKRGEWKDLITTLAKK
SENP7 block – SENP7 protease inhibitors, primary screen, biochemical, luminescence, uHTS. Sentrin-specific protease 7 (Homo sapiens), Q9BQF6. recombinant SENP7, Z-RLRGG-aminoluciferin luminescence, 40 min. inhibition, % at 5 µM. 330,000 tested, 1.5% active. AID 434973, 2010;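 active = inhibition above about 50% at the single test dose, limit read from the data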;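 note: plate controls were DMSO with enzyme for no effect and no enzyme buffer wells for full effect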
SENP6 inh – SENP6 protease inhibitors, primary screen, biochemical, luminescence, uHTS. Sentrin-specific protease 6 (Homo sapiens), Q9GZR1. inhibition, % at 10 µM. AID 2599, 2010. Recombinant SENP6 catalytic domain, aminoluciferin luminescence. 330,000 tested, 1.8% active;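 active = inhibition above about 50% at the single tested dose, limit read from the data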;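 note: plate controls were DMSO wells with enzyme for no effect and DMSO wells lacking enzyme for full effect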
C8 TRAIL sens – viability loss with TRAIL in NB7+C8 cells, primary screen, TRAIL sensitizer project, cell-based, ATPlite luminescence; inhibition (viability loss, TRAIL sensitization), % at 10 µM; 360,000 tested, 1% active;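 active = compounds causing at least 50% loss of cell viability in the single-dose screen, relative to plate controls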
SENP8 block-2 – human SENP8 protease inhibitors, primary screen, biochemical, fluorescence, Nedd8 protein substrate, uHTS; AID 602440, 2012; Sentrin-specific protease 8 (Homo sapiens), Q96LD8; inhibition, % at 20 µM; 360,000 tested, 0.64% active; recombinant SENP8; in the data active = inhibition mostly above about 40%, no sharp cut-off; inactive = mostly below about 27%
PPC-1+TRAIL kill – compounds killing PPC-1 cancer cells with TRAIL present, primary screen, TRAIL potentiator project, ATPLite luminescence, uHTS | PPC-1 cells + TRAIL, ATPLite viability luminescence | cell killing (% activity), % at 4 µM or 5 µM | 220,000 tested, 0.41% active | AID 1443, 2008;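 active = cell killing above 50% in the first pass at 4 µM, then a duplicate retest at 5 µM averaging 50% or more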;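 note: plate controls were cells with TRAIL plus DMSO for no effect and medium-only wells lacking cells for full effect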
SENP8 confirm – SENP8 protease inhibitors, retest, confirmation, biochemical, luminescence, single concentration; shares compounds with SENP7 block; Recombinant SENP8, Z-RLRGG-aminoluciferin luminescence, 60 min; inhibition, % at 12.5 µM; 6,200 tested, 40% active; AID 488912, 2010;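 active = mean inhibition across replicates above about 50%, limit read from the data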
SENP6 confirm – SENP6 protease inhibitors, confirmation, biochemical, luminescence, single concentration; shares compounds with SENP7 block; 6,200 tested, 58% active; recombinant SENP6, Z-RLRGG-aminoluciferin luminescence; inhibition, % at 12.5 µM; AID 488915, 2010
SENP7 confirm – SENP7 protease inhibitors, retest, confirmation, biochemical, luminescence, single concentration; shares compounds with SENP7 block; recombinant SENP7, Z-RLRGG-aminoluciferin luminescence, 40 min; inhibition, % at 12.5 µM; 6,200 tested, 69% active; AID 488917, 2010
Casp3 SENP sel – caspase-3 protease inhibitors, confirmation, selectivity assay for SENP inhibitor project, biochemical, single concentration | 6,200 tested, 60% active | AID 488918, 2010 | shares compounds with SENP7 block | purified caspase-3, Z-DEVD-aminoluciferin luminescence, 60 min | inhibition, % at 12.5 µM;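 active = mean inhibition above about 50%, limit read from the data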;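 note: plate controls were enzyme with DMSO for no effect and wells without caspase-3 for full effect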
Target sequence (P42574 28-227 limits assumed): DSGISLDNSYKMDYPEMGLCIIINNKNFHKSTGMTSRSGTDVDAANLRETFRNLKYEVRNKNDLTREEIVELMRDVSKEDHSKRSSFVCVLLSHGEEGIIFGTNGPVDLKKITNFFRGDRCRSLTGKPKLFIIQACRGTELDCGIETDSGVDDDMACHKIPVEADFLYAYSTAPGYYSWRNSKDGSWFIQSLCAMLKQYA
Luc interf – interferes with luciferase luminescence in SENP counter-screen; inhibition, % at 12.5 µM; Pre-incubated SENP8/Z-RLRGG-aminoluciferin, luciferase luminescence interference; shares compounds with SENP7 block; 6,200 tested, 39% active;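 active = mean inhibition above about 50% when retested at one dose, limit read from the data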;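 note: plate controls were DMSO wells with completed reaction for no effect and substrate without enzyme for full effect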
* hit, by the source's call; nt = not tested or not shown.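 Rule for the calls, unless noted: active = mean inhibition above about 50% in the one-dose retest (limit read from the data); inactive = the rest.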

SMILES	SENP8 block-1	SENP7 block	SENP6 inh	C8 TRAIL sens	SENP8 block-2	PPC-1+TRAIL kill	SENP8 confirm	SENP6 confirm	SENP7 confirm	Casp3 SENP sel	Luc interf
COc1ccc(CCNC(=O)CC(C)S(=O)(=O)c2ccc3c(c2)NC(=O)CO3)cc1OC (centres undefined)	2	5	-11	-8	1	nt	nt	nt	nt	nt	nt
FC(F)(F)c1nnc(-c2ccccc2)nc1Sc1ccccc1	-1	-8	-4	9	17	10	nt	nt	nt	nt	nt
O=c1c2ccccc2nc2sc3ccccc3n12	74*	87*	79*	32	-74	5	58*	56*	70*	72*	31
CCC(C)(C)NS(=O)(=O)c1cc(CN2C(=O)c3cccnc3C2=O)ccc1OC	-3	4	-8	9	6	nt	nt	nt	nt	nt	nt
N#Cc1cc2cc(Cl)ccc2[nH]c1=O	nt	nt	nt	-7	-290	nt	nt	nt	nt	nt	nt
O=C(Nc1sc2c(c1C(=O)O)CCC2)c1ccccc1Cl	-13	-1	17	-7	-29	nt	nt	nt	nt	nt	nt
CN1CCCC1CCNC1C2CC3CC(C2)CC1C3 (centres undefined)	11	0	24	-10	21	16	nt	nt	nt	nt	nt
CC1=NN(C(N)=S)C(=O)C1N=Nc1cccc(Cl)c1 (centres undefined)	85*	66*	92*	12	12	nt	37	90*	100*	90*	88*
O=C(N=C1SC2CS(=O)(=O)CC2N1c1ccc(OC(F)(F)F)cc1)C1CC1 (centres undefined)	5	-2	3	-14	9	nt	nt	nt	nt	nt	nt
COC(=O)c1cccc(NC(=O)c2onc3c2CCCC3)c1	76*	79*	92*	29	19	32	-4	47	79*	61*	65*
Cc1cccc(NC(=O)c2onc3c2CCCC3)n1	93*	97*	95*	86*	4	81*	96*	98*	102*	98*	96*
Cc1ccc(-n2cc(C(=O)c3ccccc3O)cn2)cc1	92*	97*	91*	60*	-12	31	37	97*	101*	92*	49
CCC(C)[C@H](NC(=O)C1CC(=O)N(c2ccc(OC)cc2)C1)C(=O)N1CCCCC1 (some centres undefined)	6	2	0	-18	7	nt	nt	nt	nt	nt	nt
COC(=O)c1ccc(NC(=O)Nc2ccccc2C)cc1	83*	92*	91*	45	-1	nt	89*	89*	99*	89*	48
Cc1cc(C)c(S(=O)(=O)/N=C2/C=C(SCC(=O)O)C(=O)c3ccccc32)cc1C	28	18	62*	3	54*	35	15	36	5	-1	-6
CC(=O)N1N=C(c2cccc([N+](=O)[O-])c2)OC1c1ccc(Br)cc1 (centres undefined)	-8	3	-13	9	17	-4	nt	nt	nt	nt	nt
CC1=NN(C(N)=S)C(=O)C1N=Nc1ccc(S(N)(=O)=O)cc1 (centres undefined)	12	28	51*	0	24	nt	23	22	70*	74*	57*
C/C(=N/NC(=O)c1cccs1)c1cccs1	15	62*	33	17	-12	28	25	25	70*	63*	32
COCCCNC(=O)C1CCCN(S(C)(=O)=O)C1 (centres undefined)	2	3	-30	6	8	19	nt	nt	nt	nt	nt
O=c1oc(-c2ccccc2)nc2sc3c(c12)CCC3	20	88*	91*	0	-72	19	51*	50	40	64*	29
c1ccc(-c2cnc(-c3ccccn3)nn2)cc1	41	60*	61*	58*	16	nt	45	44	82*	77*	54*
O=C(/C=C/Nc1ccc(F)c(Cl)c1)c1ccco1	45	27	70*	12	-378	30	67*	66*	88*	56*	14
O=[N+]([O-])c1ccc(C=NNC(=S)Nc2ccc(F)cc2)cc1	nt	nt	nt	-3	28	nt	nt	nt	nt	nt	nt
NC(=O)c1ccc(OCC(=O)N2CCNC2=O)cc1	10	0	-7	12	2	nt	nt	nt	nt	nt	nt
O=C(NCCc1c[nH]c2ccccc12)OC1CC2CC1[C@H]1CCCCN1C2=O (some centres undefined)	nt	nt	nt	-9	6	nt	nt	nt	nt	nt	nt
SMILES	SENP8 block-1	SENP7 block	SENP6 inh	C8 TRAIL sens	SENP8 block-2	PPC-1+TRAIL kill	SENP8 confirm	SENP6 confirm	SENP7 confirm	Casp3 SENP sel	Luc interf
O=C(Nc1ccccc1)OCC1CCCN2CCCCC12 (centres undefined)	-8	-5	-9	7	29	26	nt	nt	nt	nt	nt
O=C(O)c1ccc(NC(=S)NC(=O)c2ccc3ccccc3c2)cc1	-7	24	-9	15	11	nt	nt	nt	nt	nt	nt
COc1cccc(C=Nc2cccc3c(=O)[nH][nH]c(=O)c23)c1O	65*	93*	67*	45	-36	11	10	15	9	30	15
O=C(c1cccnc1)N1CCCC(Nc2ccc(F)cc2)C1 (centres undefined)	4	2	6	-9	4	nt	nt	nt	nt	nt	nt
O=C(CN1c2ccccc2S(=O)(=O)c2ccccc21)NCc1ccc(F)cc1	4	-13	14	-16	-4	nt	nt	nt	nt	nt	nt
Cc1nc(Nc2ccccc2)sc1C(=O)c1ccc(F)cc1	-3	4	-36	-3	-9	nt	nt	nt	nt	nt	nt
O=C(Oc1ccc2c(c1)OCO2)c1cc2c(s1)CCC2	60*	68*	81*	17	1	5	76*	74*	89*	56*	65*
CNc1ncnc2c1ncn2[C@H]1CN(C2CCCC2)C[C@@H](CO)O1	nt	nt	nt	2	0	nt	nt	nt	nt	nt	nt
Cn1c(-c2ccccc2)cc2onc(-c3ccccc3)c2c1=O	95*	95*	95*	81*	15	nt	34	38	55*	29	4

Source: PubChem
